Experimental findings from PubChem BioAssay are described below.

Activity calls are given as the source filed them. Unless noted, the rule behind the calls is not given here.

Assay [1] can be described thus: compounds binding Alexa647 anti-His antibody – biochemical, small-molecule microarray, 635 nm fluorescence, artefact control for SMM control protein annotation, primary screen (AID 1128).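 Note: score merges feature fluorescence with signal-to-noise for each printed compound spot.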 Conditions: higher = more signal.
Assay [2] deals with Human papillomavirus type 1a E7 protein (residues 1-88). Kind of assay: HPV1a E7 small-molecule binders, primary screen, biochemical, small-molecule microarray, residues 1-88, 635 nm (AID 1129). The following applies: small-molecule microarray binding, fluorescence 635 nm; higher = more signal.
The target in assay [3] is Focal adhesion kinase 1 (Homo sapiens) (UniProt Q05397). Kind of assay: PTK2 protein binding on printed compound slides – biochemical, small-molecule microarray, 635/667 nm fluorescence, BSA, DTT, primary screen (AID 1130).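 Note: composite of spot emission at 667 nm and signal to noise over triplicate slides.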 Conditions: 635 nm fluorescence, higher = more signal.
Assay [4] relates to Fibrinogen (Alexa647-labelled). Kind of assay: Alexa647-fibrinogen binding to printed small molecules – biochemical, small-molecule microarray, 635/667 nm fluorescence, artefact control for SMM control-protein annotation, profiling panel (AID 1131).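 Note: z-score merges 667 nm fluorescence with per-spot signal-to-noise over triplicate slides.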 Conditions: fibrinogen-A647 binding fluorescence, higher = more signal.
Assay [5] addresses Follistatin (Homo sapiens) (UniProt P19883). Briefly: FST protein binding to printed compounds – biochemical, small-molecule microarray, 635/667 nm fluorescence, primary screen (AID 1132). The following applies: 635 nm fluorescence, higher = more signal.
Assay [6] concerns the target Fibroblast growth factor 2 (Homo sapiens) (UniProt P09038). Briefly: basic fibroblast growth factor binding to printed compounds – biochemical, small-molecule microarray, 635/667 nm fluorescence, primary screen (AID 1133). Conditions: FGF2, fluorescence 635/667, higher = more signal.
Assay [7] in a line: JC-1 mitochondrial potential readout, lung cancer cells – cell-based, A549, JC-1 fluorescence, basal, 24 h, 100 nL, profiling panel (AID 1138).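 Note: A549 lung adenocarcinoma cells under basal conditions with no added stimulus; test concentration not given here.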 The following applies: higher = more signal.
In the next assay the test system is Lefty1. Kind of assay: Lefty1 protein binding to printed compounds – biochemical, small-molecule microarray, 635/667 nm fluorescence, primary screen (AID 1139). Conditions: fluorescence 635/667, higher = more signal.
Assay [8] deals with wheat germ agglutinin (Triticum aestivum), Alexa647-labelled. Kind of assay: Alexa647-WGA lectin binding to printed small molecules – biochemical, small-molecule microarray, 635/667 nm fluorescence, artefact control for SMM control-protein annotation, profiling panel (AID 1140).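 Note: score merges 667 nm feature emission with signal to noise over triplicate slides.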 The following applies: WGA-A647 binding, 635 nm fluorescence, higher = more signal.
Assay [9] has as its target Luciferin 4-monooxygenase (Photinus pyralis) (UniProt P08659). Kind of assay: inhibition of purified Photinus pyralis luciferase – biochemical, luminescence, purified enzyme, 2006 set, primary screen (AID 1141).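 Note: cell-free assay with purified firefly luciferase at 100 ng per well in PBS; test concentration not given here.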 Conditions: purified firefly luciferase, SteadyGlo luminescence, 30 min; higher = more signal, called active from +8 up or from −8 down.
Assay [10] concerns Wnt5a (protein binding on small-molecule microarray). Briefly: small molecules binding Wnt5a protein – biophysical, small-molecule microarray, 635/667 nm fluorescence, primary screen (AID 1142).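 Note: fluorescence read at 667 nm with signal to noise per printed feature.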 The following applies: 635 nm fluorescence, higher = more signal.
Assay [11] in a line: ATP-based viability of Huh7 replicon cells – cell-based, CellTiter-Glo luminescence, basal, 48 h, cytotoxicity control for HCV replication inhibitor project, primary screen (AID 1143).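 Note: Huh7 hepatoma cells carrying a hepatitis C replication reporter with no stimulus; test concentration not given here.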 Conditions: higher = more signal, called active from +8 up or from −8 down.
Assay [12] is described as follows: Pseudomonas biofilm growth suppression – PAO1 strain, BacTiter-Glo luminescence, LB-PBS, primary screen (AID 1144). Conditions: P. aeruginosa PAO1 biofilm, 12 h, higher = more signal.
Assay [13] can be described thus: basal CRE-LacZ reporter activity in PC12 – cell-based, unstimulated, primary screen (AID 1145). The following applies: no forskolin, luminescence, 4.5 h, higher = more signal, called active from +8 up or from −8 down.
Assay [14] in a line: forskolin-driven CRE-LacZ activity in PC12 – cell-based, CRE-LacZ reporter, forskolin-stimulated, primary screen (AID 1146).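 Note: PC12 cells with 6xCRE LacZ reporter stimulated by forskolin 10 µM; beta-galactosidase reporter signal reflecting CREB driven transcription.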 The following applies: luminescence, 4.5 h, higher = more signal, called active from +8 up or from −8 down.
For assay [15], the target named is Streptavidin (Streptomyces avidinii) (UniProt P22629). Kind of assay: compounds binding control protein streptavidin – biophysical, small-molecule microarray, 635/667 nm fluorescence, artefact control for SMM compound annotation, primary screen (AID 1147).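 Note: signal reflects streptavidin binding to arrayed compounds as a control protein.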 Conditions: higher = more signal.
Assay [16] can be described thus: probe aInhba binding on compound microarray – biochemical, small-molecule microarray, 635/667 nm fluorescence, primary screen (AID 1148).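 Note: score merges 667nm spot fluorescence with signal-to-noise for antibody binding to printed compounds.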 Conditions: higher = more signal.
Assay [17] concerns the target Torsin-1A (Homo sapiens) (UniProt O14656). Kind of assay: TOR1A wild-type binding on microarray – cell lysate, small-molecule microarray, lysate, 635/667 nm, primary screen (AID 1149). The following applies: COS7 hTOR1A-WT lysate, 635 nm fluorescence, higher = more signal.
Assay [18] has the same target. Kind of assay: torsin A mutant lysate binding on microarrays – cell lysate, small-molecule microarray, COS7 lysate, 635/667 nm fluorescence, primary screen (AID 1150).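 Note: score pools 667 nm emission and signal to noise measuring lysate protein binding.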 Conditions: COS7 hTOR1A mutant lysate, 635 nm fluorescence, higher = more signal.
Assay [19] has as its system Sonic hedgehog protein (Shh). Kind of assay: Sonic hedgehog microarray binding compounds – biochemical, small-molecule microarray, 635/667 nm fluorescence, primary screen (AID 1151).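 Note: Shh protein binding to compounds spotted on small-molecule microarray slides; score combines spot fluorescence intensity with signal-to-noise across triplicate slides.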 Conditions: 635 nm fluorescence, higher = more signal.

Sequence of Torsin-1A (Homo sapiens) (O14656 whole entry, looked up): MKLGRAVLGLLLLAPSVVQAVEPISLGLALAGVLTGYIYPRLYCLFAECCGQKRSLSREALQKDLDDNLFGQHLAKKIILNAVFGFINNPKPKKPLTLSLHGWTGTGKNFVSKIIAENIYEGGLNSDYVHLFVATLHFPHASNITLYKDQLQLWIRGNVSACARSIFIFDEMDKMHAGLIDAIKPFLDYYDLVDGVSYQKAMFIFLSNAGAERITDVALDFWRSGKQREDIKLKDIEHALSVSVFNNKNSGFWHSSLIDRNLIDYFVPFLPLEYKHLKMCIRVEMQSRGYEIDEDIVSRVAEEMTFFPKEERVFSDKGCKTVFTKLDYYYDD
Sequence of Focal adhesion kinase 1 (Homo sapiens) (Q05397 whole entry, looked up): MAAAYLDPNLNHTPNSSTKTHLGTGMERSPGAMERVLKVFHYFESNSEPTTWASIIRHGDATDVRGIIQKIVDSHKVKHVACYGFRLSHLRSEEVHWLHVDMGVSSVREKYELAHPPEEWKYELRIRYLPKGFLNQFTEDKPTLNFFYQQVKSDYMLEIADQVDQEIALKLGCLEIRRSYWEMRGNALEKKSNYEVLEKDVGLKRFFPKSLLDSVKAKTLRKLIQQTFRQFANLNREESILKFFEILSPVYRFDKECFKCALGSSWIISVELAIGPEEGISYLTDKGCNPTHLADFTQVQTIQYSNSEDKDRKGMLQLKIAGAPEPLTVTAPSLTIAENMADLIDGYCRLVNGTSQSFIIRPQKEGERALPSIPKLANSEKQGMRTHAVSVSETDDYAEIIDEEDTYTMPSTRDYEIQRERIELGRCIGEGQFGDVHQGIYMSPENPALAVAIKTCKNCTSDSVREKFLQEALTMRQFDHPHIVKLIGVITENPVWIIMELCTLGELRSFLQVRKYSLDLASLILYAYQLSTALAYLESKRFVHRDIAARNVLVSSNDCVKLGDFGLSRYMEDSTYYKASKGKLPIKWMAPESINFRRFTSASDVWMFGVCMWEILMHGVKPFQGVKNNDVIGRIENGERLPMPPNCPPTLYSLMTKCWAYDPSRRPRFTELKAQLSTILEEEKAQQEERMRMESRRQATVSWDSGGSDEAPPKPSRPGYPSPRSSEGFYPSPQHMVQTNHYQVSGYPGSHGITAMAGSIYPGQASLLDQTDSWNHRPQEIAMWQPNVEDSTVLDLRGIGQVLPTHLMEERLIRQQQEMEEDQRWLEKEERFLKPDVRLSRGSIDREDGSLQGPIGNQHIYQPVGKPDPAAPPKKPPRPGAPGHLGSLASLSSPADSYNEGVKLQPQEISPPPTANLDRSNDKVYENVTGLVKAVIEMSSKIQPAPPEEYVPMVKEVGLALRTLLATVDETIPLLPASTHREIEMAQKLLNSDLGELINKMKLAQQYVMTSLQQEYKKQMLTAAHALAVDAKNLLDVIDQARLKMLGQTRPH
Sequence of Fibroblast growth factor 2 (Homo sapiens) (P09038 whole entry, looked up): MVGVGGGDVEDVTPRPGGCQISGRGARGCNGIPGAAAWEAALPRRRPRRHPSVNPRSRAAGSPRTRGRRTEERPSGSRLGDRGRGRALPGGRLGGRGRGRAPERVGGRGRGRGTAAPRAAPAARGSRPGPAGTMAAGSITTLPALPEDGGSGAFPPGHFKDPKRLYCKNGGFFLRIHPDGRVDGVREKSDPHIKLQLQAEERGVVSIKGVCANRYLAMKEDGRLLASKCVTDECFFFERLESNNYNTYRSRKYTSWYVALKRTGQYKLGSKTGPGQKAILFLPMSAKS
Sequence of Luciferin 4-monooxygenase (Photinus pyralis) (P08659 whole entry, looked up): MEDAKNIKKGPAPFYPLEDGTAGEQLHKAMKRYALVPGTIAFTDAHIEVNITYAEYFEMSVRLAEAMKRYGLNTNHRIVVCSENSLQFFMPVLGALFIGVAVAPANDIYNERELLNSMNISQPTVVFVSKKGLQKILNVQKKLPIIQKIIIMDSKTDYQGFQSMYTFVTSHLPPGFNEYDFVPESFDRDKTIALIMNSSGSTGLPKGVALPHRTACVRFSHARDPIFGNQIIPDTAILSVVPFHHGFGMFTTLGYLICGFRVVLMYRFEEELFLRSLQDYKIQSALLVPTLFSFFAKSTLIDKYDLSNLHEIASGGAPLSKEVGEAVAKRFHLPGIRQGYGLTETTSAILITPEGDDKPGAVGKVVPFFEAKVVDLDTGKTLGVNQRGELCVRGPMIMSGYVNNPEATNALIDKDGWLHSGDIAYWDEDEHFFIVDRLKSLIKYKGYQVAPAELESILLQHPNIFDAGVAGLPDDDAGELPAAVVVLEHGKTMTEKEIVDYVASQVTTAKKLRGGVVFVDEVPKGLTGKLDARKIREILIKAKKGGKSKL
Sequence of Follistatin (Homo sapiens) (P19883 whole entry, looked up): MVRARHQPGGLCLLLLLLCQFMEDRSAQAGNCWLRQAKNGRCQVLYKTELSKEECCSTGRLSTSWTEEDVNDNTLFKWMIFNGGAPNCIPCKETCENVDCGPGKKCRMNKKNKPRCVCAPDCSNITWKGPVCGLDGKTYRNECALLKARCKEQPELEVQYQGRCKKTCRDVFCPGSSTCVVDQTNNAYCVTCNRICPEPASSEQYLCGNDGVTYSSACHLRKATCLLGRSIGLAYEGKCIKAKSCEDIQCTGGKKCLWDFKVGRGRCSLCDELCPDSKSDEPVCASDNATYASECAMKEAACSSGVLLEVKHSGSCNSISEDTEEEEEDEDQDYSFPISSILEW
Sequence of Streptavidin (Streptomyces avidinii) (P22629 whole entry, looked up): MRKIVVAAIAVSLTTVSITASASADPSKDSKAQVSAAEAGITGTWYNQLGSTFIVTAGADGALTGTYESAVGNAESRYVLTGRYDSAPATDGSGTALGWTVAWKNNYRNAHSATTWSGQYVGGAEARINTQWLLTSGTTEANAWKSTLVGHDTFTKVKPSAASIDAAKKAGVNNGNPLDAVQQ

As for `Cc1ccc(S[C@]2(C(=O)NC(C)C)CC(=O)N(C(C)C)[C@@H]2c2ccc(CO)cc2I)cc1`, the composite z-score in [1] was -0.893; in [2] it was -0.0049; in [3], 1.58; in assay [4], 0.351; in assay [5], -0.077; in assay [6], -0.471. Also, the composite z-score in the assay on Lefty1 is -0.18; in assay [8] it was 0.169; in [10], -0.0983; in assay [15], -0.368; in [16], -0.15; in the assay with Torsin-1A (Homo sapiens) [17], -1.07. Moreover, the results for the composite z-score (with Torsin-1A (Homo sapiens) [18]; in [19]) were 0.885 and -0.244, respectively. The z-score is 1.28 in assay [7]; 1.11 (inactive) in assay [9]; -2.59 (inactive) in assay [11]; -0.468 (inactive) in assay [12]; 0.324 (inactive) in assay [13]; -0.3 (inactive) in assay [14].

Turning to `O=C1OCCC/C=C\[C@H]2OC34C=CCN(c5ccc6ccccc6c5)C(=O)[C@H]3N(CCCO)C(=O)[C@@H]4C12` (stereo not given in full), the composite z-score in [1] is 1.09; in [2], -0.0247; in assay [3], 0.984; in assay [4], -1.07; in assay [5], -0.45; in [6], -0.755. Moreover, the composite z-score was -0.345 in the assay on Lefty1; 0.576 in assay [8]; -0.482 in assay [10]; -1.3 in assay [15]; -0.21 in assay [16]; -0.553 in the assay with Torsin-1A (Homo sapiens) [17]. The figures for the composite z-score (in the assay with Torsin-1A (Homo sapiens) [18]; in assay [19]) were -1.1 and -0.339, respectively. The z-score in assay [7] is 0.333; in [9], -0.183 (inactive); in [11] it was 0.187 (inactive); in [12], 2.06 (inactive); in [13] it was 2.9 (inactive); in assay [14], -0.942 (inactive).

For the compound `C=C[C@H](C)[C@H](OC(=O)Nc1ccc(OC)cc1)c1ccc(OCCO)cc1`, the composite z-score in [1] is -0.489; in assay [2] it was -0.653; in assay [3], 0.0457; in [4] it was -0.909; in assay [5], -0.617; in [6], -0.0943. Further, the composite z-score in the assay on Lefty1 was -0.431; in assay [8] it was -0.647; in assay [10], -0.423; in assay [15], -0.911; in assay [16] it was -0.314; in the assay with Torsin-1A (Homo sapiens) [17], 0.763. The composite z-score is 0.0508 with Torsin-1A (Homo sapiens) [18] and 0.261 in [19]. The z-score was 0.927 in assay [7]; -6.74 (inactive) in [9]; -2.77 (inactive) in [11]; 0.133 (inactive) in assay [12]; 4.89 (inactive) in assay [13]; 0.0618 (inactive) in [14].

As for `CC(=O)NCCCC[C@@H]1NC(=O)[C@@H]2C[C@H](C(=O)NCCCCCCN)[C@H](c3cccc(OCCO)c3)N2C1=O`, the composite z-score was 1.86 in assay [1]; 0.286 in assay [2]; 0.367 in [3]; 1.01 in assay [4]; 0.382 in [5]; -0.0704 in assay [6]. For the same compound, the composite z-score is -0.555 with Lefty1; 1.11 in assay [8]; -0.147 in [10]; 0.932 in [15]; -0.128 in assay [16]; 0.475 with Torsin-1A (Homo sapiens) [17]. Also, the figures for the composite z-score (in the assay with Torsin-1A (Homo sapiens) [18]; in assay [19]) were 0.464 and -0.601, respectively. Moreover, the z-score in assay [7] is 0.266; in assay [9], -0.352 (inactive); in assay [11], -0.0107 (inactive); in assay [12], 0.615 (inactive); in [13], -0.13 (inactive); in assay [14], -0.556 (inactive).

On to `O=C(NCCN1CCOCC1)[C@@H]1c2ccccc2C(=O)N(Cc2ccccc2)[C@H]1c1ccc(CO)cc1`, for which the composite z-score in [1] is -0.87; in assay [2], -0.611; in assay [3], -0.668; in assay [4] it was 0.143; in [5], 0.321; in [6] it was -0.447. The composite z-score with Lefty1 was -0.665; in assay [8] it was -0.3; in assay [10] it was -0.817; in assay [15] it was 1.49; in assay [16], -0.0719; with Torsin-1A (Homo sapiens) [17], -1.46. Also, the composite z-score was -0.21 in the assay with Torsin-1A (Homo sapiens) [18] and -1.67 in assay [19]. Besides, the z-score is 0.829 in [7]; 1.36 (inactive) in assay [9]; -1.62 (inactive) in [11]; -0.996 (inactive) in assay [12]; 0.145 (inactive) in [13]; -0.674 (inactive) in assay [14].
